Screens from PubChem.
The list is not random: actives were taken first. Their share in the collection is about 2%.
p53 PUMA act: re-activators of the mutant p53 pathway; SW480 PUMA-promoter luciferase, p53 mutant reactivation; activation, % at 9.98 µM; 28,000 tested, 1.5% active; in the data active = activation above about 52%
ID4 binder: ID4 (human) binding; P47928; small molecule microarray, Flag-ID4 binding, fluorescence F/B; calls only; 31,000 tested, 1.2% active; AID 624137; call rule not given here;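 note: a binder raises fluorescence above local background on the spot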
STK33 inh: inhibitors of human STK33 kinase. Q9BYT3. ADP-Glo luminescence, MBP substrate. inhibition, % at 12.5 µM. 27,000 tested, 0.44% active. AID 2322; in the data active = inhibition above about 20%
Target sequence (Q9BYT3 whole entry, looked up): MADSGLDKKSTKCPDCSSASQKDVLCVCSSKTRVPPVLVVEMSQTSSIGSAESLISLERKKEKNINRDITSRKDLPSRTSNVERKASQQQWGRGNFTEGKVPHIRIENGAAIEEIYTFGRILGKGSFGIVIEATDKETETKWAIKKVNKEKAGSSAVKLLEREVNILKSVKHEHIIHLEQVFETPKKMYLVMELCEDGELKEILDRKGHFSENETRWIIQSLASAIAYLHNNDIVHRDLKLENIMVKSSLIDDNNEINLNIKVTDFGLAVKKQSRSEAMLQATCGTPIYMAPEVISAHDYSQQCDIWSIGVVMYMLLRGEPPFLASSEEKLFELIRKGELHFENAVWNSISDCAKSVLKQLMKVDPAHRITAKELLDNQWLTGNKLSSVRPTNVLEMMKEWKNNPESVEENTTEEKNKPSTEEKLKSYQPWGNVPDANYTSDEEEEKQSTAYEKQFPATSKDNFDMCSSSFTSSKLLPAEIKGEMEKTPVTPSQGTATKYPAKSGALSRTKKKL
Each line names hits and unclear results; the compound was inactive in the other large screens.

O=C(c1ccccc1)c1cc(Cl)ccc1NS(=O)(=O)c1ccccc1[N+](=O)[O-]	none
O=Cc1c2[nH]c3ccccc3c2cc2[nH]c3ccccc3c12	none
C[C@H](CO)N1C[C@H](C)[C@@H](CN(C)Cc2cncnc2)Oc2ncc(C#Cc3ccccn3)cc2C1=O	ID4 binder active (no result: STK33 inh)
COc1ccccc1/C=C/C(=O)N1CCCC(c2ccccc2)C1 (configuration not stated)	p53 PUMA act 101 (no result: STK33 inh)
COc1ccc2c(c1)O[C@@H]1COc3cc(OC)c(OC)cc3[C@@H]1C2=O	none (no result: p53 PUMA act, ID4 binder)
C[C@@H]1CN([C@H](C)CO)C(=O)c2cc(-c3cccc(C(=O)N(C)C)c3)cnc2O[C@H]1CN(C)C	ID4 binder active (no result: p53 PUMA act, STK33 inh)
COc1ccc(OCC(=O)Nc2ccc3oc(-c4cccc(Br)c4)nc3c2)cc1	none
Cc1nnc(SCC(=O)c2ccc3c(c2)OCCO3)s1	p53 PUMA act 89.1
COc1cc(N)c(Cl)cc1C(=O)NC1CCN(Cc2ccccc2)CC1	none (no result: p53 PUMA act, ID4 binder)
COc1cc(O)c2c(=O)cc(-c3ccc(O)cc3)oc2c1	none (no result: p53 PUMA act, ID4 binder)
Cc1ccc(C(=O)NCCNc2ccccc2[N+](=O)[O-])cc1	none
Cc1ccc(C)c(NC(=O)CN(c2cccc(F)c2)S(C)(=O)=O)c1	p53 PUMA act 64
O=C(COc1ccccc1)Nc1ccc2oc(-c3ccccc3)nc2c1	p53 PUMA act 69
N#Cc1ccccc1CSc1ncn[nH]1	none
CC(C)OC(=O)CSc1nc2c(cc1C#N)CCCCC2	p53 PUMA act 98
Cc1nnc2sc(-c3ccccc3NC(=S)NC(=O)CC34CC5CC(CC(C5)C3)C4)nn12	none
O=C(/C=C/c1ccccc1)c1ccc(O)cc1	STK33 inh 26.8 (no result: p53 PUMA act, ID4 binder)
Nc1nc(SCC(=O)c2ccc3c(c2)OCCO3)n[nH]1	none
COc1ccccc1OCC(=O)Nc1cc(-c2nc3ccccc3[nH]2)ccc1C	ID4 binder active
CCCn1c(SCC(=O)N2CCOCC2)nnc1-c1ccncc1	none
O=C(O)CN(c1ccc([N+](=O)[O-])cc1)S(=O)(=O)c1ccccc1	none
CC1(C)CC[C@]2(C(=O)O[C@@H]3O[C@H](CO[C@@H]4O[C@H](CO)[C@@H](O)[C@H](O)[C@H]4O)[C@@H](O)[C@H](O[C@@H]4O[C@H](CO)[C@@H](O)[C@H](O)[C@H]4O)[C@H]3O)CC[C@]3(C)C(=CCC4[C@@]5(C)CC[C@H](O)[C@@](C)(C(=O)O)C5CC[C@]43C)C2C1 (some centres not stated)	none (no result: p53 PUMA act)
O=C1O[C@H](c2ccccc2)[C@H](c2ccccc2)N2[C@H]1[C@@H](C(=O)N1CCCCCCC1)[C@]1(C(=O)Nc3ccc(C#CCCO)cc31)[C@H]2c1ccccc1OCCO	STK33 inh 22 (no result: p53 PUMA act)
COc1ccccc1OCC(=O)Nc1ccc(C)cc1[N+](=O)[O-]	p53 PUMA act 118.6
COc1cc(O)c2c(=O)c(O[C@@H]3O[C@H](CO[C@@H]4O[C@@H](C)[C@H](O)[C@@H](O)[C@H]4O)[C@@H](O)[C@H](O)[C@H]3O)c(-c3ccc(O)c(O)c3)oc2c1	none (no result: ID4 binder)
COc1cc2c(cc1NC(=S)NCc1ccco1)oc1ccccc12	none
C[C@@H]1CN([C@H](C)CO)C(=O)c2cc(-c3cccc(C#N)c3)cnc2O[C@@H]1CN(C)Cc1ccncc1	none (no result: ID4 binder, STK33 inh)
O=C(Cn1ccc([N+](=O)[O-])n1)NCc1ccccn1	none
CCOc1ccc(NC(=O)CSc2nc3nc(C)cc(C)n3n2)cc1	none
COc1ccc(NC(=S)NCc2cn(-c3ccccc3)nc2-c2ccccc2)cc1OC	none
Cc1cc2nc(SCc3ccccc3C#N)[nH]c2cc1C	p53 PUMA act 68
Cc1ccnc(SCC(=O)Nc2ccc(Cl)cc2Cl)n1	p53 PUMA act 52
COc1ccc(C(=O)CSc2ncn(-c3ccccc3)n2)cc1OC	none
O=C(CSc1nnc(-c2ccc(Br)cc2)o1)Nc1cccc(C(=O)O)c1	none
O=C1O[C@H](c2ccccc2)[C@H](c2ccccc2)N2[C@H]1[C@@H](C(=O)N1CCCCCCC1)[C@]1(C(=O)Nc3ccc(C#CC4=CCCCC4)cc31)[C@H]2c1ccc(OCCO)cc1	STK33 inh 22 (no result: p53 PUMA act, ID4 binder)
CC[C@H](CO)Nc1nc(NCc2ccccc2)c2ncn(C(C)C)c2n1	p53 PUMA act 118.8
CC(C)C[C@@H]1NC(=O)[C@@H]2C[C@H](C(=O)NCc3ccc(F)cc3)[C@H](c3cccc(OCCO)c3)N2C1=O	none (no result: p53 PUMA act)
CCCN(C)C[C@H]1Oc2ncc(-c3cccc(C(=O)N(C)C)c3)cc2C(=O)N([C@H](C)CO)C[C@H]1C	none (no result: p53 PUMA act, STK33 inh)
C[C@@H]1CCCCO[C@@H](CN(C)S(=O)(=O)c2cccs2)[C@@H](C)CN([C@@H](C)CO)C(=O)c2cc(NC(=O)CCCN(C)C)ccc2O1	ID4 binder active (no result: STK33 inh)
CCc1ccc(OCC(=O)Nc2cc(OC)ccc2OC)c(Br)c1	p53 PUMA act 58
COc1ccc(NC(=O)CSc2nnc3n4ncnc4c4c5c(sc4n23)COC(C)(C)C5)cc1	none
Cc1ccc(C)c(-c2csc(N)c2C#N)c1	none (no result: STK33 inh)
C=CCN1CCN(c2nc3ccccc3nc2C#N)CC1	ID4 binder active
COc1ccc(NC(=O)C23CC4CC(C2)CC(C(=O)Nc2ccc(OC)cc2OC)(C4)C3)c(OC)c1	none
C=C1C(=O)O[C@H]2C1CCC(C)=C1C(=O)C=C(C)[C@@H]12 (some centres not stated)	none (no result: p53 PUMA act)
Cc1cc(C)nc(NS(=O)(=O)c2ccc(Nc3nc(-c4ccc(O)cc4)cs3)cc2)n1	none
CCn1c2ccccc2c2cc(NC(=O)CCCN3C(=O)c4ccccc4C3=O)ccc21	none
COc1ccc(C(=O)CC2(O)C(=O)N(Cc3ccccc3Cl)c3ccc(Cl)cc32)cc1OC (configuration not stated)	none
CCc1cccc(CC)c1NC(=O)Cn1cnc2ccccc2c1=O	none
COc1c(O)c(O)cc2ccc3cccc(O)c3c12	none (no result: p53 PUMA act, ID4 binder)
COc1cc2ncnc(Nc3ccc(Cl)cc3F)c2cc1OC	STK33 inh 26 (no result: p53 PUMA act)
CC(C)C[C@H](NC(=O)[C@@H](O)[C@H](N)Cc1ccccc1)C(=O)O	none
CC1CNCCN1S(=O)(=O)c1cccc2cnccc12 (configuration not stated)	none (no result: p53 PUMA act)
COc1ccc(NC(=O)COc2ccccc2[N+](=O)[O-])cc1Cl	p53 PUMA act 134.7
CC(C)(C)c1ccc(S(=O)(=O)CC(O)CSc2nc3c(cc2C#N)CCCC3)cc1 (configuration not stated)	none
O=C(CSc1nnc(-c2ccncc2)n1-c1ccc(Cl)cc1)Nc1ccccc1-c1ccccc1	none
Cc1ccc(C2C(C#N)=C(N)OC(C3CC3)=C2C#N)cc1 (configuration not stated)	none (no result: p53 PUMA act, ID4 binder)
CCC1(C)Cc2c(sc3nc(SC)nc(SCC(=O)Nc4ccc(C)cc4)c23)CO1 (configuration not stated)	none
O=C(COc1ccccc1Cl)Nc1ccc2oc(-c3ccc(F)cc3Cl)nc2c1	none
Cc1cccc(-n2c(N)cc(=O)nc2SCC(=O)N2c3ccccc3Sc3ccccc32)c1	none
c1ccc(CCc2nn3c(COc4ccccc4)nnc3s2)cc1	none (no result: STK33 inh)
CNC[C@H]1Oc2ncc(C3=CCCCC3)cc2C(=O)N([C@@H](C)CO)C[C@H]1C	ID4 binder active (no result: STK33 inh)
COc1ccc(NC(=S)NCCc2ccccc2OC)c(OC)c1	ID4 binder active
C=C(C(=O)O)C(CCCCC(C)O)C(=O)O (configuration not stated)	none
O=C1N[C@@H](Cc2ccccc2)C(=O)N2[C@@H]1C[C@@H](C(=O)NCc1ccc(F)cc1)[C@H]2c1ccc(O)cc1	ID4 binder active (no result: p53 PUMA act)
C=CCNC(=O)[C@@H]1[C@H]2C(=O)O[C@H](c3ccccc3)[C@H](c3ccccc3)N2[C@H](c2ccc(OCCO)cc2)[C@@]12C(=O)Nc1ccc(C#Cc3ccc(OC)cc3)cc12	none (no result: p53 PUMA act)
Cc1ccc(NC(=O)COc2ccc(CO)cc2Cl)cc1	none
CNC[C@@H]1Oc2ncc(C#Cc3ccc(OC)c(OC)c3)cc2C(=O)N([C@H](C)CO)C[C@@H]1C	ID4 binder active
O=S(=O)(c1ccccc1)c1nc(-c2ccccc2)oc1NCC1CCCO1 (configuration not stated)	none
Cc1cccc(-c2nnc(SCC(=O)Nc3c(C)cc(I)cc3C)o2)c1	none
COc1ccc(CNc2nc(-c3ccc(Cl)cc3)nn2C(=O)c2ccco2)cc1	p53 PUMA act 87
